Assay outcomes from PubChem.
Dicer processing – inhibitors of human Dicer processing of pre-microRNA. cat-ELCCA pre-miR-21 Dicer processing, chemiluminescence; stronger effect = higher value. actives 6% (n = 47,000). Q9UPY3. z-score at 25 µM; in the data active = z-score above about 3, passing the limit was not always enough;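 note: plate controls were vehicle for no effect and no enzyme for full effect; higher signal means more uncleaved substrate so more Dicer inhibition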
Target sequence (Q9UPY3 whole entry, looked up): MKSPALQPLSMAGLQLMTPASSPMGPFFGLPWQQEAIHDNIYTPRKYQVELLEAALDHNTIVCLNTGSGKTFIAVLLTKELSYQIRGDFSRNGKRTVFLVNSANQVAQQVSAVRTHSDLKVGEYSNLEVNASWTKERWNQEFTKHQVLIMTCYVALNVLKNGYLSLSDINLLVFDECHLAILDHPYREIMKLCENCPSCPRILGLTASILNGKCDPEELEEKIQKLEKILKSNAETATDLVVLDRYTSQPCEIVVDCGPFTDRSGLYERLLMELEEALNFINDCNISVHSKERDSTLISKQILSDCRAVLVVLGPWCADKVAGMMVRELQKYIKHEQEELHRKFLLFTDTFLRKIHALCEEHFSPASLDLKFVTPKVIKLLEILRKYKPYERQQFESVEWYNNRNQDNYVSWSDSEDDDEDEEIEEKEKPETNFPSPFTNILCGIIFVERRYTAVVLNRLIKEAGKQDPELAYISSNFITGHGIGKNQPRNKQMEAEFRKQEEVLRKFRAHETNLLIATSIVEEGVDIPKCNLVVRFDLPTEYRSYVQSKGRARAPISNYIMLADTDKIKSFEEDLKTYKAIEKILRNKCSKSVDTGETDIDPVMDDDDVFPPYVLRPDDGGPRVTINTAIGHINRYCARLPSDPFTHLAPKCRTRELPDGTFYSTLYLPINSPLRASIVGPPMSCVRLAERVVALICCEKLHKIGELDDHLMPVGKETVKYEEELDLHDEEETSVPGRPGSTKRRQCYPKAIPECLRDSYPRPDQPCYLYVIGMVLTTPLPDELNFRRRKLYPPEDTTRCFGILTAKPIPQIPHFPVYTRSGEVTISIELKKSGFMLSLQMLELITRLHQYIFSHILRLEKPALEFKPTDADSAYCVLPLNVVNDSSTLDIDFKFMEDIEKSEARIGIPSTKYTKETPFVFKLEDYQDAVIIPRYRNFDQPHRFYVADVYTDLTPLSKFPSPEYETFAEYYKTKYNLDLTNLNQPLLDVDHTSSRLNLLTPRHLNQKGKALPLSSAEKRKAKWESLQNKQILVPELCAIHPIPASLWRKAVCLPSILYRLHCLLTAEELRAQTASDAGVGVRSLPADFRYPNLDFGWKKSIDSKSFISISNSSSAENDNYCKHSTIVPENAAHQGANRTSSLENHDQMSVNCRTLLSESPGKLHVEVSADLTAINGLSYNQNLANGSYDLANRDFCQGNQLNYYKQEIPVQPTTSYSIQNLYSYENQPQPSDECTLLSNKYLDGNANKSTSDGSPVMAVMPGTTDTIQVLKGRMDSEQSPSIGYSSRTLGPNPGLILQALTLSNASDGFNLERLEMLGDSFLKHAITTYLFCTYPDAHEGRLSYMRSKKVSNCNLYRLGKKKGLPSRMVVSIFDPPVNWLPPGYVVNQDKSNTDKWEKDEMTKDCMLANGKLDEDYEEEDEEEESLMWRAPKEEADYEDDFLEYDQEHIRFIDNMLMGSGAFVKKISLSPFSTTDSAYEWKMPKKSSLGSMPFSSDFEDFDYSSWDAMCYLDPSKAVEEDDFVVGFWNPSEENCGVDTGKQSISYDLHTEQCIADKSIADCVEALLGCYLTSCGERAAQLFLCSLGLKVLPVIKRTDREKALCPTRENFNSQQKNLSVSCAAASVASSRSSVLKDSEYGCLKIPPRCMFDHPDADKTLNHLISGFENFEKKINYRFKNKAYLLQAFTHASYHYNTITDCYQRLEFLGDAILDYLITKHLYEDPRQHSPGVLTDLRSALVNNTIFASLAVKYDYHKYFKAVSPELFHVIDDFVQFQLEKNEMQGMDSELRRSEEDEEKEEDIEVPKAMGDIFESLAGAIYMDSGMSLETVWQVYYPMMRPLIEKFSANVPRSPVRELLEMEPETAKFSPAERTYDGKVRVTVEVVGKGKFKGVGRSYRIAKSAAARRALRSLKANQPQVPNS
An asterisk follows results filed as active. This excerpt belongs to a sample that is enriched for hits.

SMILES	Dicer processing
COc1ccc(OCc2nc3ccccc3n2CC(C)C)cc1	0.64
CCOC(=O)c1nnn(-c2cc(Cl)cc(Cl)c2)c1SCc1c(F)cccc1Cl	-0.95
Clc1cccc(Cl)c1/C=N/Nc1ncn[nH]1	-3.49
Cc1cccc(NC(c2ccccc2C)c2ccc3ccc(C)nc3c2O)n1 (stereo not drawn)	5.34*
CCN(CC)C(=O)Sc1c(Br)cc(Br)cc1Br	-1.48
Cc1nn2c3c(cnc2c1-c1ccc(F)cc1)C(=O)CC(c1cccs1)C3 (stereo not drawn)	4.17*
COc1ccccc1-c1nc(SCC(=O)c2ccccc2)n[nH]1	0.59
Fc1ccc(-c2nc3ncccc3o2)cc1	3.27*
COC(=O)c1ccccc1NC(=S)N(N)CCO	-0.19
CCOc1ccc2nc(Nc3nc(O)cc(=O)[nH]3)nc(C)c2c1	2.78
CC(C)(C)NC(=S)N/N=C/c1ccc(O)cc1O	2.24
CC1CCN(C(=O)N2c3ccccc3Sc3ccccc32)CC1	-0.44
CCOC(=O)c1ccc(COC(=O)CCc2nc3ccccc3[nH]c2=O)cc1	2.5
Oc1ccc2ccccc2c1N=Nc1cccc(Cl)c1	3.73
Cc1ccc(S(=O)(=O)NC(=O)OCCn2ncc3ccccc3c2=O)cc1	2.03
CCCCc1nc(SCC(=O)NC2CCCCC2)n[nH]1	0.32
CCCOC(=O)COc1ccc2c(=O)c(Oc3cccc(C)c3)c(C(F)(F)F)oc2c1	-1.29
CCCCOC(=O)Cc1c(C)[nH]c(=O)[nH]c1=O	-0.99
COc1cc2c(cc1OC)CN(C(=O)c1ccco1)CC2	4.99*
CN(C)/C=C1\C(=O)c2ccccc2N(C)S1(=O)=O	-0.22
CCOC(=O)C1=C(N)Oc2cc(O)ccc2C1c1ccc(F)cc1F (stereo not drawn)	0.45
CC(C)CCSc1nnc2[nH]c(=O)cc(N)n12	3.36*
CC(=O)N(/C=C/c1nnnn1-c1ccccc1)c1ccc(C)cc1	1.21
CC(C)(C)NC(=S)Nc1ccccc1Cl	0.36
CSc1cc(-c2ccncc2)nc(-c2ccc(Cl)cc2)c1	-0.31
SMILES	Dicer processing
O=C(c1cc2n(n1)C(C(F)(F)F)CC(c1ccc(Br)cc1)N2)N1CCOCC1 (stereo not drawn)	4.96*
Cc1ccc2oc(-c3ccc(F)cc3)c(O)c(=O)c2c1	0.72
CCn1c[n+](CC(O)COc2ccccc2)c2ccccc21 (stereo not drawn)	-1.78
O=C1Nc2ccc(I)cc2/C1=C/c1cc(Br)c(O)c(Br)c1	4.48*
O=C(O)CN1C(=O)c2ccccc2S1(=O)=O	1.59
Cc1cc(Cl)ccc1NNC(N)=S	1.39
CC(C)NC(=O)Cn1cc(C(=O)C2CCCCC2)c2ccccc21	0.44
CC(=O)Nc1nc(-c2ccc3ccccc3c2)cs1	0.21
CC1CCCC(N2CCN(Cc3ccc(Cl)cc3)CC2)C1 (stereo not drawn)	0.84
COc1ccc(OC)c2c(C)cc(N3CCN(S(=O)(=O)c4ccc(C)cc4)CC3)nc12	-0.6
O=C1CC(c2ccc(Cl)cc2)CC2=C1C(c1cccs1)Nc1ccccc1N2 (stereo not drawn)	-0.38
O=C(N1CCCCC1)N1c2ccccc2C=Cc2ccccc21	0.39
Cc1cc2nc(NC3=NCN(Cc4ccc5c(c4)OCO5)CN3)nc(C)c2cc1C	3.21*
Cc1nn(-c2ccccc2)c2c1C1(C)CC(C)(O2)c2c(C)nn(-c3ccccc3)c2O1	-8.8
NC(=O)Cn1nc2sc3ccccc3n2c(=O)c1=O	-1.26
CC(C)c1nnc(NC(=O)Nc2ccccc2)s1	1.32
Cn1c(=O)c2c(nc(N/N=C/c3cccc(O)c3)n2Cc2ccccc2Br)n(C)c1=O	3.38*
CCOc1ccc(/C(O)=C2/C(=O)C(=O)N(CCCN(C)C)C23C(=O)N(CC)c2ccccc23)cc1 (stereo not drawn)	-0.29
CCOC(=O)CSc1nc(-c2ccccc2)cn1-c1ccccc1	0.37
CC(C(=O)NNS(=O)(=O)c1cccc(Cl)c1)n1nnc(-c2cc(C(F)(F)F)cc(C(F)(F)F)c2)n1 (stereo not drawn)	0.55
O=C(c1cc2n(n1)C(C(F)(F)F)CC(c1ccc(Cl)cc1)N2)N1CCCCC1 (stereo not drawn)	1.75
CCOC(=O)c1nnn2c1nc(Nc1ccc(Cl)cc1)c1ccccc12	-0.24
Nc1ccc(Oc2ccccc2)cc1	5.04*
O=c1cc(C(F)(F)F)nc(Cc2c(Cl)cccc2Cl)[nH]1	4.56
O=c1oc(-c2ccccc2)nc2c1oc1ccc(Br)cc12	-1.51
SMILES	Dicer processing
Cc1cc(CNC(=O)CN2C(=O)c3ccccc3C2=O)no1	1.55
Cc1oc2ccc(O)cc2c1C(=O)O	1.79
Nc1ccc2nn(-c3cccc(Cl)c3)nc2c1	-3.58
CCOc1ccccc1C1C(C(=O)OC(C)C)=C(C)Nc2nnnn21 (stereo not drawn)	4.49*
C=C(C)CC(Nc1ccccc1C)c1ccco1 (stereo not drawn)	-0.2
CCOC(=O)C(=O)Nc1nc2ccc(S(C)(=O)=O)cc2s1	5.83*
COc1ccc2nc(C)cc(Nc3ccccc3OC)c2c1	3.32*
CCOc1cc(N2CCOCC2)c(OCC)cc1NS(=O)(=O)C(C)C	1.44
COC(=O)c1c(NC(=O)c2nc3ncccn3n2)sc2c1CCC2	-0.62
CC(C)NC(=O)CSc1nc(-c2cccs2)cc(C(F)(F)F)n1	-0.21
CCOC(=O)c1cc(O)c(C(=O)OCC)cc1O	-0.02
CN(c1ccccc1)S(C)(=O)=O	1.02
O=S(=O)(c1cc(Br)c(Br)s1)N1CCCC1	3.14*
COc1cc(C2N=C(N)Nc3nc4ccccc4n32)ccc1O (stereo not drawn)	5.87*
CCC(CO)NS(=O)(=O)c1cc(-c2nnc3c4ccccc4c(C)nn23)ccc1OC (stereo not drawn)	2.78
N#Cc1c(OCC(F)(F)F)ccc(SCc2ccccc2Cl)c1OCC(F)(F)F	-1.16
O=C(Nc1ccc(N2CCOCC2)c(Cl)c1)c1sc2ccccc2c1Cl	-0.03
C=CCN/C(SC)=C(\C#N)S(=O)(=O)c1ccc(Cl)cc1	-4.35
Cc1cccc(S(=O)(=O)Nc2cccc(-c3cn4ccc(C)cc4n3)c2)c1	1.42
Cc1nc2ccccn2c1C(=O)NNS(=O)(=O)c1sc2ccc(Cl)cc2c1C	-0.07
CN(C)c1ccc(C(O)C(=O)c2cccs2)cc1 (stereo not drawn)	0.15
O=C(Cn1nnc2sc3c(c2c1=O)CCCC3)Nc1ccccc1	0.74
CCCNC(=O)Nc1n[nH]c(Nc2ccc(Cl)cc2)n1	2.39
CN(n1cnc2ccccc2c1=O)S(C)(=O)=O	3.02*
Cc1ccc2c(C)nc(NC3=NCN(Cc4ccccc4)CN3)nc2c1	-0.01
SMILES	Dicer processing
C=CCN1CCc2c(cc(O)c(O)c2Br)[C@@H](c2ccccc2)C1	-3.74
CC1(C)CC(=O)C2=C(C1)Nc1nonc1NC2c1cccc(Cl)c1 (stereo not drawn)	-1.16
O=C1CN(CC(=O)N2CCN(c3ccc(F)cc3)CC2)c2ccccc2O1	-3.16
Cc1[nH]c(=S)[nH]c(=O)c1Cc1cccc(C(F)(F)F)c1	2.91
Cc1nn(-c2ccccc2)c2[nH]c3ccccc3c(=O)c12	1.32
COCCOC(=O)C1=C(C)NC2=C(C(=O)CCC2)C1c1coc2ccccc2c1=O (stereo not drawn)	4.77
CC1=C(C(=O)Nc2cccc(C)n2)C(c2ccsc2)C2=C(CC(C)(C)CC2=O)N1 (stereo not drawn)	0.2
